# Assay results: PubChem BioAssay (Tox21)
# Records with an inconclusive call do not appear. A number with no mark means an inactive call. Calls come from the whole dose curve; as a rule, active = well fitted cell-killing curve with a large enough effect in the repeat runs; inconclusive = weak or mixed curves; inactive = flat fitted curve, though single readings scatter.
# Assay: qHTS RealTime-Glo MT Cell Viability Assay in HepG2 cells - 8 hour (AID 1224873); note: nearly all actives have a fitted effect of over 55% in size
# Details: RealTime-Glo luminescence; series mostly up to 76.8 µM; viability change, negative = cytotoxic: at the top concentration
# Excerpt: National Center for Advancing Translational Sciences [NCATS]
# NIH Chemical Genomics Center [NCGC]
# U.S. Environmental Protection Agency [EPA]
# National Institutes of Environmental Health Sciences [NIEHS]
# National Toxicology Program [NTP]
# U.S. Food and Drug Administration [FDA]
# Measure of cell viability is critical in the cell-base assay. Analysis of cell viability is necessary for the characterization of cell responses to cytotoxic drugs and environmental stress. A RealTime-Glo MT Cell Viability Assay to monitor cell viability in real time of continues cell culture during 40 hours of compound treatment was used to screen Tox21 10K library compounds in HepG2 cells. The RealTime-Glo MT Cell Viability Assay is a nonlytic, homogeneous, bioluminescent method to measure cell viability in real time using a simple, plate-based method. The assay involves adding NanoLuc luciferase and a cell-permeant prosubstrate to cells in culture. Viable cells reduce the proprietary prosubstrate to generate a substrate for NanoLuc luciferase. This substrate diffuses from cells into the surrounding culture medium, where it is rapidly used by the NanoLuc Enzyme to produce a luminescent signal. The signal correlates with the number of viable cells, making the assay well suited for cytotoxicity studies.
# Tox21 Assay Protocol Summary:
# The mixture of HepG2 cell suspension and reagents were dispensed at 600cells/6 ul/well in 1536-well tissue culture treated black solid bottom plates using a Multidrop dispenser. After the assay plates were incubated at a 37 C/5% CO2 incubator for 5 hours, 23 nL of compounds dissolved in DMSO, positive and negative controls was transferred to the assay plate by a pintool work station. The plates were incubated at 37 C for 40 hours. The luminescence intensity were measured at 0h, 8h, 16h, 24h, 32h and 40h time points using ViewLux plate reader during compound treatment.
# % is set by controls: 0 for no effect and ±100 for the full control effect.
row,SMILES,"viability change, negative = cytotoxic"
1,CC(C)(C)N(CCO)CCO,0.363%
2,CCCCCCCCCCCCCCCCCCOCC(O)CO (stereo not given),-5.79% [at 35.3 µM]
3,CCC(C(=O)NC(N)=O)c1ccccc1 (stereo not given),-1.72%
4,Nc1cc(C(Cl)=C(Cl)Cl)c(S(N)(=O)=O)cc1S(N)(=O)=O,-4.55% [at 35.3 µM]
5,NC(=O)c1ncn([C@@H]2O[C@H](CO)[C@@H](O)[C@H]2O)c1O,1.33% [at 35.3 µM]
6,O=[N+]([O-])c1ccc(CCO)cc1,-1.54%
7,CCCCc1ccc2cccc(S(=O)(=O)O)c2c1,4.96%
8,CC1=CCC2C(C1)C2(C)C (stereo not given),2.02%
9,CCCCCCC(CCCCCCCCCCC(=O)OCC(COC(C)=O)OC(C)=O)OC(C)=O (stereo not given),1.25% [at 35.3 µM]
10,O=C(O)c1ccc[n+]([O-])c1,2.73% [at 35.3 µM]
11,CCO[Si](CCCN=C=O)(OCC)OCC,1.17%
12,Cc1cc(C)c(NC(=O)CN(CC(=O)O)CC(=O)O)c(C)c1Br,0.776% [at 35.3 µM]
13,C#CC(O)CCCCC (stereo not given),-0.508%
14,CC(C)c1cccc(C(C)C)c1N,-12.5%
15,CC(C)(C)CC(C)(C)N,-0.0054%
16,CSc1nc(NC2CC2)nc(NC(C)(C)C)n1,-6.8%
17,CC(C)(O)C(=O)c1ccc(OCCO)cc1,1.3%
18,CCCCCCCCN(C)CCCCCCCC,-9.81%
19,Cc1ccc(Nc2ccc(O)c3c2C(=O)c2ccccc2C3=O)cc1,-12.7%
20,O=C1CC2(CCCC2)CC(=O)N1,1.83% [at 35.3 µM]

row,SMILES,"viability change, negative = cytotoxic"
1,CCC(C)(C)C1CCC(OC)CC1 (stereo not given),4.22%
2,O=C(O)C(O)[C@H](O)[C@@H](O)[C@H](O)[C@H](O)CO (stereo not given in full),0.627%
3,CC(C)(C)C(=O)/C=C/c1ccc(Cl)cc1,1.5%
4,CC(C)CCCC(C)NCCC(C)C (stereo not given),-0.0945% [at 35.3 µM]
5,NC(N)=NS(=O)(=O)c1ccc(N)cc1,0.88% [at 35.3 µM]
6,CCCCCCCCCCCl,-0.319%
7,CCN1CCN(c2cc3c(cc2F)c(=O)c(C(=O)O)cn3C2CC2)CC1,3.37% [at 35.3 µM]
8,COC(=O)CCCC(=O)O,4.48%
9,CC(C)CCCCCCN,1.62%
10,CCn1c(=O)c2c(nc(/C=C/c3ccc(OC)c(OC)c3)n2C)n(CC)c1=O,-22.7% [at 35.3 µM]
11,NC(=S)Nc1cccc2ccccc12,2.4% [at 6.97 µM]
12,COc1cc(C)cc(O)c1,2.14%
13,NCCNC(=O)c1ccc(Cl)cn1,-0.806% [at 35.3 µM]
14,CN(C)N=Nc1ccccc1,-5.87%
15,c1ccc(CCCc2ccccn2)cc1,-8.58%
16,O=C(CCOCCOCCOCCOCCC(=O)Nc1c(I)cc(I)c(C(=O)O)c1I)Nc1c(I)cc(I)c(C(=O)O)c1I,-3.93% [at 35.3 µM]
17,CC/C=C\C#N,1.58%
18,CN(C)CCOC(c1ccc(Cl)cc1)c1ccccn1 (stereo not given),6.97% [at 35.3 µM]
19,N#CCN(CC#N)CCN(CC#N)CC#N,-10.9%
20,CCCCCCCCCCC1CO1 (stereo not given),2.61%
